Laboratory results reported in PubChem BioAssay AID1159580 (chemical genetic matrix, 2015).
Several values for one entry are separate records, joined by “and”; a condition that tells them apart may be missing. Equal entries are not always repeated. Among all 5,500 compounds or so, about 2,000 (36%) were called active. Inconclusive results (about 18%) are left out. Rule as the data show it: active = normalized growth mostly below about 0.91 (no sharp cut-off); inconclusive = no clear call, values can overlap the other calls; inactive = mostly above about 0.92. The list shows a part of the results.

Experiment: chemical genetic growth profiling, strain panel (AID 1159580);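 also: tested at 20 µM; growth read once vehicle control cultures reached saturation at 30 °C; 1 = growth at the plate median or of vehicle wells; lower values mean less growth of the strain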
Conditions: growth OD
[1] = S. cerevisiae deletion strains, locus YDL101C, strain DUN1, active compounds read low
[2] = S. cerevisiae deletion strains, locus YHR030C, strain SLT2, active compounds read low

Measured: normalized growth

Cc1cc(=O)[nH]c(-c2ccccn2)n1
inactive: S. cerevisiae deletion strains, locus YAL013W, strain DEP1, active compounds read low 1.01 and 0.994 | S. cerevisiae deletion strains, locus YBR229C, strain ROT2, active compounds read low 1.01 | S. cerevisiae deletion strains, locus YCL061C, strain MRC1, active compounds read low 1 and 0.995 | [1] 0.994 | S. cerevisiae deletion strains, locus YDL134C, strain PPH21, active compounds read low 1.02 | S. cerevisiae deletion strains, locus YDR150W, strain NUM1, active compounds read low 0.912 and 1.02 | S. cerevisiae deletion strains, locus YEL061C, strain CIN8, active compounds read low 0.993 and 1.01 | S. cerevisiae deletion strains, locus YGR078C, strain PAC10, active compounds read low 1 and 1.01 | S. cerevisiae deletion strains, locus YGR229C, strain SMI1, active compounds read low 1.02 | [2] 1.02 and 1.03 | S. cerevisiae deletion strains, locus YHR087W, strain rtc3, active compounds read low 1.01 | S. cerevisiae deletion strains, locus YJR043C, strain POL32, active compounds read low 1.01 | S. cerevisiae deletion strains, locus YJR075W, strain HOC1, active compounds read low 1.04 and 1.01 | S. cerevisiae deletion strains, locus YLR039C, strain RIC1, active compounds read low 0.993 and 1.05 | S. cerevisiae deletion strains, locus YLR058C, strain SHM2 (second series), active compounds read low 1.01 and 1.02 | S. cerevisiae deletion strains, locus YLR085C, strain ARP6, active compounds read low 0.91 and 1.03 | S. cerevisiae deletion strains, locus YLR262C, strain YPT6, active compounds read low 0.993 and 1.02 | S. cerevisiae deletion strains, locus YML094W, strain GIM5, active compounds read low 0.965 and 1.01 | S. cerevisiae deletion strains, locus YMR219W, strain ESC1, active compounds read low 1.01 | S. cerevisiae deletion strains, locus YMR263W, strain SAP30, active compounds read low 0.943 and 0.992 | S. cerevisiae deletion strains, locus YMR307W, strain GAS1, active compounds read low 1.07 | S. cerevisiae deletion strains, locus YNL153C, strain GIM3, active compounds read low 1 and 0.995 | S. cerevisiae deletion strains, locus YNL298W, strain CLA4 (second series), active compounds read low 0.986 and 1.02 | S. cerevisiae deletion strains, locus YNL322C, strain KRE1, active compounds read low 1.01 and 1 | S. cerevisiae deletion strains, locus YNR030W, strain Alg12, active compounds read low 1.02 | S. cerevisiae deletion strains, locus YOL006C, strain TOP1, active compounds read low 1.09 | S. cerevisiae deletion strains, locus YPL055C, strain LGE1, active compounds read low 0.936 and 1 | S. cerevisiae deletion strains, locus YPL241C, strain CIN2, active compounds read low 1.03 | S. cerevisiae deletion strains, locus YPR135W, strain CTF4, active compounds read low 0.997 and 1.01 | S. cerevisiae strains, strain wild type, active compounds read low 1.01

Cc1nc(-c2ccccn2)[nH]c(=O)c1Cc1c(Cl)cccc1Cl
active: S. cerevisiae deletion strains, locus YLR113W, strain HOG1, active compounds read low 0.837
inactive: S. cerevisiae deletion strains, locus YAR019C, strain CDC15, active compounds read low 0.967 | S. cerevisiae deletion strains, locus YBL105C, strain PKC1, active compounds read low 0.962 | S. cerevisiae deletion strains, locus YBR135W, strain CKS1, active compounds read low 0.956 | S. cerevisiae deletion strains, locus YBR136W, strain MEC1, active compounds read low 0.954 | S. cerevisiae deletion strains, locus YBR160W, strain CDC28, active compounds read low 0.963 | S. cerevisiae deletion strains, locus YDL017W, strain CDC7, active compounds read low 0.961 | S. cerevisiae deletion strains, locus YDL028C, strain MPS1, active compounds read low 0.95 | [1] 0.965 | S. cerevisiae deletion strains, locus YDL108W, strain KIN28, active compounds read low 0.954 | S. cerevisiae deletion strains, locus YDL132W, strain cdc53, active compounds read low 0.941 | S. cerevisiae deletion strains, locus YDL214C, strain PRR2, active compounds read low 0.861 | S. cerevisiae deletion strains, locus YDR052C, strain DBF4, active compounds read low 0.96 | S. cerevisiae deletion strains, locus YDR054C, strain cdc34, active compounds read low 0.928 | S. cerevisiae deletion strains, locus YDR226W, strain ADK1, active compounds read low 0.959 | S. cerevisiae deletion strains, locus YDR477W, strain SNF1, active compounds read low 0.871 | S. cerevisiae deletion strains, locus YER123W, strain YCK3, active compounds read low 0.726 | S. cerevisiae deletion strains, locus YER133W, strain GLC7, active compounds read low 0.872 | S. cerevisiae deletion strains, locus YFL009W, strain cdc4, active compounds read low 0.965 | S. cerevisiae deletion strains, locus YFL029C, strain CAK1, active compounds read low 0.957 | S. cerevisiae deletion strains, locus YFR003C, strain YPI1, active compounds read low 0.959 | S. cerevisiae deletion strains, locus YFR019W, strain FAB1, active compounds read low 0.906 | S. cerevisiae deletion strains, locus YFR028C, strain CDC14, active compounds read low 0.972 | S. cerevisiae deletion strains, locus YGR040W, strain KSS1, active compounds read low 0.859 | S. cerevisiae deletion strains, locus YGR052W, strain FMP48, active compounds read low 0.871 | S. cerevisiae deletion strains, locus YGR092W, strain DBF2, active compounds read low 0.762 | [2] 0.985 | S. cerevisiae deletion strains, locus YHR079C, strain IRE1, active compounds read low 0.842 | S. cerevisiae deletion strains, locus YHR082C, strain KSP1, active compounds read low 0.893 | S. cerevisiae deletion strains, locus YHR205W, strain SCH9, active compounds read low 0.939 | S. cerevisiae deletion strains, locus YIL147C, strain SLN1, active compounds read low 0.946 | S. cerevisiae deletion strains, locus YJL095W, strain BCK1, active compounds read low 0.892 | S. cerevisiae deletion strains, locus YJL128C, strain PBS2, active compounds read low 0.928 | S. cerevisiae deletion strains, locus YJL157C, strain FAR1, active compounds read low 0.823 | S. cerevisiae deletion strains, locus YJR016C, strain ILV3, active compounds read low 0.952 | S. cerevisiae deletion strains, locus YJR066W, strain TOR1 (second series), active compounds read low 0.769 | S. cerevisiae deletion strains, locus YJR066W, strain TOR1, active compounds read low 0.864 | S. cerevisiae deletion strains, locus YKL048C, strain ELM1, active compounds read low 0.941 | S. cerevisiae deletion strains, locus YKL067W, strain YNK1, active compounds read low 0.881 | S. cerevisiae deletion strains, locus YKL101W, strain HSL1, active compounds read low 0.853 | S. cerevisiae deletion strains, locus YKL193C, strain SDS22, active compounds read low 0.951 | S. cerevisiae deletion strains, locus YKL203C, strain TOR2, active compounds read low 0.899 | S. cerevisiae deletion strains, locus YLR133W, strain CKI1, active compounds read low 0.889 | S. cerevisiae deletion strains, locus YLR403W, strain SFP1, active compounds read low 0.858 | S. cerevisiae deletion strains, locus YML070W, strain DAK1, active compounds read low 0.84 | S. cerevisiae deletion strains, locus YMR001C, strain CDC5, active compounds read low 0.956 | S. cerevisiae deletion strains, locus YMR205C, strain PFK2 (second series), active compounds read low 0.876 | S. cerevisiae deletion strains, locus YMR277W, strain FCP1, active compounds read low 0.952 | S. cerevisiae deletion strains, locus YNL006W, strain LST8, active compounds read low 0.952 | S. cerevisiae deletion strains, locus YNL020C, strain ARK1, active compounds read low 0.845 | S. cerevisiae deletion strains, locus YNL161W, strain CBK1, active compounds read low 0.958 | S. cerevisiae deletion strains, locus YNL183C, strain NPR1, active compounds read low 0.9 | S. cerevisiae deletion strains, locus YNL207W, strain RIO2, active compounds read low 0.951 | S. cerevisiae deletion strains, locus YNL222W, strain SSU72, active compounds read low 0.956 | S. cerevisiae deletion strains, locus YNL307C, strain MCK1 (second series), active compounds read low 0.843 | S. cerevisiae deletion strains, locus YOL078W, strain AVO1, active compounds read low 0.964 | S. cerevisiae deletion strains, locus YOL136C, strain PFK27, active compounds read low 0.866 | S. cerevisiae deletion strains, locus YOR061W, strain CKA2, active compounds read low 0.827 | S. cerevisiae deletion strains, locus YOR119C, strain RIO1, active compounds read low 0.887 | S. cerevisiae deletion strains, locus YOR231W, strain MKK1, active compounds read low 0.86 | S. cerevisiae deletion strains, locus YOR329C, strain SCD5, active compounds read low 0.958 | S. cerevisiae deletion strains, locus YPL031C, strain PHO85, active compounds read low 0.869 | S. cerevisiae deletion strains, locus YPL153C, strain RAD53, active compounds read low 0.805 | S. cerevisiae deletion strains, locus YPL204W, strain HRR25, active compounds read low 0.84 | S. cerevisiae deletion strains, locus YPL209C, strain IPL1, active compounds read low 0.956 | S. cerevisiae deletion strains, locus YPL256C, strain CLN2, active compounds read low 0.94 | S. cerevisiae deletion strains, locus YPR025C, strain CCL1, active compounds read low 0.964 | S. cerevisiae deletion strains, locus YPR106W, strain ISR1, active compounds read low 0.985 | S. cerevisiae deletion strains, locus YPR111W, strain DBF20, active compounds read low 0.973 | S. cerevisiae deletion strains, strain NNK1, active compounds read low 0.96 | S. cerevisiae deletion strains, strain TSCII, active compounds read low 0.949
